# Experimental data from the supplement of paper PMC10849652.
# Of roughly 8,800 targets only a part is listed; those with a hit were picked by preference. About 0.5% of all pairs of compound and target were hits. Values without a mark were called inactive.
# What was measured:
# Test in all cases: log2 fold change, soluble protein after heating vs DMSO (PISA); higher = thermal stabilisation; K562 lysate, 10 uM; active = over 0.2 and 3.5 SD of the protein, either way, in both replicates (recomputed)
# [1] = compound: C#Cc1cccc(Nc2ncnc3cc(OCCOC)c(OCCOC)cc23)c1 [erlotinib]
# In short: (§1)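 Quantification was by TMTpro 16plex LC-MS/MS with equalised channel sums, applied to the supernatant after 21,000xg for 90 min. Samples were crude K562 extract at 1 mg/mL protein in PBS pH 7.4 with 1 mM MgCl2, treated with 10 μM compound for 30 min, heated for 3 min across 48°C-58°C, pooled and brought to 0.5% NP-40 at 4°C. Values are log-two fold changes in thermal stability relative to solvent controls, from duplicates.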
# [2] = compound: C/C(=N\NC(=O)C1=CC(=CC=C1)S(=O)(=O)N2CCOCC2)/C3=C(C=CC(=C3)Cl)O
# In short: as §1
# [3] = compound: C1=CC(=CC=C1C2=NC3=C(N2)C=C(C=C3)C(=O)N)OC4=CC=C(C=C4)Cl
# In short: as §1
# [4] = compound: C1=CC2=C(C=CC(=C2)/C=C\3/C(=O)NC(=NCC4=CC=CS4)S3)N=C1
# In short: as §1
# [5] = compound: C1=CC2=NC=CN=C2C=C1/C=C/3\C(=O)NC(=O)S3
# In short: as §1
# [6] = compound: C1=CC=C(C=C1)C2=NC(=C(N2)C3=CC=NC=C3)C4=CC(=C(C=C4)Cl)O
# In short: as §1
# [7] = compound: C1=CC=C2C(=C1)C3=NNC4=CC=CC(=C43)C2=O
# In short: as §1
# [8] = compound: C1CCN(C1)C(=O)NC2=CC=CC(=C2)NC3=NC=C(C(=N3)NCCC4=CN=CN4)Br
# In short: as §1
# [9] = compound: C1CN(CCC1(CC2=CC=C(C=C2)Cl)N)C3=NC=NC4=C3C=CN4
# In short: as §1
# [10] = compound: C1COCCN1CCN2C3=CC=CC=C3N=C2NC(=O)C4=CC(=CC=C4)[N+](=O)[O-] [IRAK-1-4 Inhibitor I]
# In short: as §1
# Sequence of UniProt Q14008 (Q14008 whole entry, looked up): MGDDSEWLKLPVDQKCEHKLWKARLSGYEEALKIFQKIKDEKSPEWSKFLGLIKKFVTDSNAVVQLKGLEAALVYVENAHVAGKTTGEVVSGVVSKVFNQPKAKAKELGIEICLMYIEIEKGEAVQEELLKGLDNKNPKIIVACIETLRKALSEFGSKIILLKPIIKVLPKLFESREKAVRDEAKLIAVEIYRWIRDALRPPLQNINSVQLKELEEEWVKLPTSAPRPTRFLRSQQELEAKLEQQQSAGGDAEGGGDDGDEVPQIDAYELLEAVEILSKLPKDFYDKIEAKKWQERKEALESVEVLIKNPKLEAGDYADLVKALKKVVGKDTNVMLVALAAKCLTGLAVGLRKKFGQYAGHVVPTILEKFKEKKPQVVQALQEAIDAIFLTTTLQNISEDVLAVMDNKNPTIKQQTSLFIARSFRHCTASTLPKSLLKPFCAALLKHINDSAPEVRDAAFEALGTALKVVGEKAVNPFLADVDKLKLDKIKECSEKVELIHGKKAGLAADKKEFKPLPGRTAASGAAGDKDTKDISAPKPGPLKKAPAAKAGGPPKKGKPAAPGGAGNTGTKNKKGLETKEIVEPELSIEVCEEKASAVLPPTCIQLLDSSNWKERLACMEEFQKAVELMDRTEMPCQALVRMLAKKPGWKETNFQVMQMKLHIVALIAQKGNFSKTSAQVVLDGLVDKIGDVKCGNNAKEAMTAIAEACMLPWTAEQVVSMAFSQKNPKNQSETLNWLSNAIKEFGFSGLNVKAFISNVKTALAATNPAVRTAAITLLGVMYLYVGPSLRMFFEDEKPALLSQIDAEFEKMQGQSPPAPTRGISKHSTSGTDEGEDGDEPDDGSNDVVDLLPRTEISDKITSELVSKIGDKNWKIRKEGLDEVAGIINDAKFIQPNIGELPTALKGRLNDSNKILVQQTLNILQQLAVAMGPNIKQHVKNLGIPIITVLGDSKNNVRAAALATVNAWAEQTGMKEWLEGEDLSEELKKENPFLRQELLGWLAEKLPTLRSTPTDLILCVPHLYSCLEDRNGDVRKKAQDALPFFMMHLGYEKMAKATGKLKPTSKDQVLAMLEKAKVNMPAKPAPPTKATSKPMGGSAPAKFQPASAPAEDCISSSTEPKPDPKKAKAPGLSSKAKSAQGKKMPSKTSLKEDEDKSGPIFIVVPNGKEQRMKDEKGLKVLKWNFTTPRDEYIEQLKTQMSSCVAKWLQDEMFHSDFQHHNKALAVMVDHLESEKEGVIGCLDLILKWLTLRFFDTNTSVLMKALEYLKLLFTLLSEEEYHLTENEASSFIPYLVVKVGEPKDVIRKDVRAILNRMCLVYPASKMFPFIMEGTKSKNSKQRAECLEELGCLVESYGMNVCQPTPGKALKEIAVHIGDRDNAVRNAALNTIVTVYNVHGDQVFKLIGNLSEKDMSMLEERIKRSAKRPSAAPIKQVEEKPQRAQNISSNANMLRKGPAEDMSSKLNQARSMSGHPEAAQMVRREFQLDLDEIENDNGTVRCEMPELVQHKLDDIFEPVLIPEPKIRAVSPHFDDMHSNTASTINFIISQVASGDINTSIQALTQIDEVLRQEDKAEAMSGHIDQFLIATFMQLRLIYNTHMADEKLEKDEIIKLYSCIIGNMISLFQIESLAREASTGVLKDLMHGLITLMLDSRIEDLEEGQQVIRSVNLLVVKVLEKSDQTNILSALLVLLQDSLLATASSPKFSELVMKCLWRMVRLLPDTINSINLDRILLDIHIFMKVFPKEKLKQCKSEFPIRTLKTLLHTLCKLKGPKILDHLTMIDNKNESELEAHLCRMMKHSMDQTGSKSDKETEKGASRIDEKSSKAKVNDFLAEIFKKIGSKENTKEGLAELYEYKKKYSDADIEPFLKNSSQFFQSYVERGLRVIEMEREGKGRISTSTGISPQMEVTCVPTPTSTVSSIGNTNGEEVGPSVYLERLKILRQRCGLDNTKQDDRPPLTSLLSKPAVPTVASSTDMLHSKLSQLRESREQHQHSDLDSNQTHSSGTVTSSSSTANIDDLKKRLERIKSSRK
# Sequence of UniProt Q9H9E3 (Q9H9E3 whole entry, looked up): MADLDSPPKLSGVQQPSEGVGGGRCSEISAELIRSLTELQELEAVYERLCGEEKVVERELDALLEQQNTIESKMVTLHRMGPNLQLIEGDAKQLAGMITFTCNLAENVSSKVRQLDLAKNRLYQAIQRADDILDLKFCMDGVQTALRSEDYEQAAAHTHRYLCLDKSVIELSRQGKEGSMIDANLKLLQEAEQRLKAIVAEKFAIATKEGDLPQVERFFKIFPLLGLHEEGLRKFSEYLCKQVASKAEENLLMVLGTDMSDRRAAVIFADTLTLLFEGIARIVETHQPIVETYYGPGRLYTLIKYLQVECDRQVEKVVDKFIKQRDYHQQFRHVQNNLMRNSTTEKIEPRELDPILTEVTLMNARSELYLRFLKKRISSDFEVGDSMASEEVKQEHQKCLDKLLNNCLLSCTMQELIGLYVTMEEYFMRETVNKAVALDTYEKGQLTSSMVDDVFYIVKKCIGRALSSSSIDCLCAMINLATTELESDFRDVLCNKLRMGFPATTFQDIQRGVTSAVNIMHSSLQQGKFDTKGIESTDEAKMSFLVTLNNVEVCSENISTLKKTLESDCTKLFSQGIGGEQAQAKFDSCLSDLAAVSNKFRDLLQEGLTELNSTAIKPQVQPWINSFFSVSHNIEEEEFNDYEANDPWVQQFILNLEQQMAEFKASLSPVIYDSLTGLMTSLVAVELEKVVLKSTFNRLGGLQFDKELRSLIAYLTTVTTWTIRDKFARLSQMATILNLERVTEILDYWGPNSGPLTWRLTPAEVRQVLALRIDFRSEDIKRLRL
# Sequence of UniProt Q6PJW8 (Q6PJW8 whole entry, looked up): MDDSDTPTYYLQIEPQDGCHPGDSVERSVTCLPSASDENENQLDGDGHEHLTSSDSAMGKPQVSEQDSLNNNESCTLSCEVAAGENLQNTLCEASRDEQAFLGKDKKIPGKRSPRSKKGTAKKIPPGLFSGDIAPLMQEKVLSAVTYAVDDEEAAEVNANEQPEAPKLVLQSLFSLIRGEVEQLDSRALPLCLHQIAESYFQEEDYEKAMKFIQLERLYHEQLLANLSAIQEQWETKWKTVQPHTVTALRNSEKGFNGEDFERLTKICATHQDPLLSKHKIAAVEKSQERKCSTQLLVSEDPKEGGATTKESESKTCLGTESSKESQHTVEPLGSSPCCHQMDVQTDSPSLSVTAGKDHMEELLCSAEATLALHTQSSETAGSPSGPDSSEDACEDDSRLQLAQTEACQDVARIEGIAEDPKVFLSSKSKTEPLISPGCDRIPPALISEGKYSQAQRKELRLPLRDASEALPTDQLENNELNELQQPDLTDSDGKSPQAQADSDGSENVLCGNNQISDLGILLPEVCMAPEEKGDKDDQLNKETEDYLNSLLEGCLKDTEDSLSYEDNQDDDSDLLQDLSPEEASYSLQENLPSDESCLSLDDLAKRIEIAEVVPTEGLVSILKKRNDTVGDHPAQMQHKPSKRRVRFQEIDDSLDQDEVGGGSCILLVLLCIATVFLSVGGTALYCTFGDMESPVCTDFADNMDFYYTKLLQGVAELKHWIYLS
# Sequence of UniProt Q6UWP2 (Q6UWP2 whole entry, looked up): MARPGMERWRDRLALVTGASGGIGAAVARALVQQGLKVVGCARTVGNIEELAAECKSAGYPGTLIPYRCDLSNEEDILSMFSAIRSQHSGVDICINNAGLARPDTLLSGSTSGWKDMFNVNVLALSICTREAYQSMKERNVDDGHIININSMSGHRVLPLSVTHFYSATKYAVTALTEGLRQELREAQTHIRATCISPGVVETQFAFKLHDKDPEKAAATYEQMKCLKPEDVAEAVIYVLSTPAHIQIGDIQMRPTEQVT
# Sequence of UniProt O60610 (O60610 whole entry, looked up): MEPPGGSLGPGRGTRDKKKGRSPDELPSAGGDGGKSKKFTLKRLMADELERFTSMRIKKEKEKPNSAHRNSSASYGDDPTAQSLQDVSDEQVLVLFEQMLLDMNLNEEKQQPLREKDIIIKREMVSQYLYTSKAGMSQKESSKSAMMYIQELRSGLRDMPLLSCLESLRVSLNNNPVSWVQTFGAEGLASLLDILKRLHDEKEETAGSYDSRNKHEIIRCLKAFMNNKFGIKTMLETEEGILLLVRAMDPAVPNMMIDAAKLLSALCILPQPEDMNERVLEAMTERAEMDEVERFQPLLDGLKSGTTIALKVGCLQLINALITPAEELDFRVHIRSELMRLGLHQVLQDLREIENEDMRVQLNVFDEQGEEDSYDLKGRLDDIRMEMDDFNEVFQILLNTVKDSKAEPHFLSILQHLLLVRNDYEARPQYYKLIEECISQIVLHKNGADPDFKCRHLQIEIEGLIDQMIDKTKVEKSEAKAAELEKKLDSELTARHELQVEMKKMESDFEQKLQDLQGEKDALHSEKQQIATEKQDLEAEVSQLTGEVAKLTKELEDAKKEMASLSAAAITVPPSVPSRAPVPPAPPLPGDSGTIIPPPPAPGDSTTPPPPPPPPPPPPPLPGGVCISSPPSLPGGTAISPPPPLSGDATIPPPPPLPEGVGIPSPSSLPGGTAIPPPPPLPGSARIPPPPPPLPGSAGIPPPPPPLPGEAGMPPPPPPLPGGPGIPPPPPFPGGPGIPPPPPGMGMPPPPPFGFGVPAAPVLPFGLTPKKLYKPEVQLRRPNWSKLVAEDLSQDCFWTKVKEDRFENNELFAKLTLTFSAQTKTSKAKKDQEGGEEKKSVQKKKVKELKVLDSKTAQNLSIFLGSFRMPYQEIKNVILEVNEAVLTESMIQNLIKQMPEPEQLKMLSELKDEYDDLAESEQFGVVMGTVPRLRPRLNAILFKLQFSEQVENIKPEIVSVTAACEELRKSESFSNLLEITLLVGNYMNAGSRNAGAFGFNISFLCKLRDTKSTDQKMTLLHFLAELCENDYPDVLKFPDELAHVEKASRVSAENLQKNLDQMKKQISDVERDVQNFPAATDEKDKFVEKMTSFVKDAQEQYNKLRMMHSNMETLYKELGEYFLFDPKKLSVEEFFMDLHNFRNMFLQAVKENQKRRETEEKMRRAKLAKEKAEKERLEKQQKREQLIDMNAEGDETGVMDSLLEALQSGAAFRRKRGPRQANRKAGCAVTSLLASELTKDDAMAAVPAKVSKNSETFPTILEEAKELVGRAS
Target,log2 fold change [1],log2 fold change [2],log2 fold change [3],log2 fold change [4],log2 fold change [5],log2 fold change [6],log2 fold change [7],log2 fold change [8],log2 fold change [9],log2 fold change [10]
COG4 (UniProt Q9H9E3),0.029,-0.015,-0.05,-0.015,-0.018,0.008,-0.057,0.011,0.039,0.009
CKAP2 (UniProt Q8WWK9),0,-0.158,-0.062,-0.148,-0.015,0.006,-0.611 (active),-0.007,0.046,0.014
DFFB (UniProt O76075),-0.055,0.062,0.071,0.048,0.084,0.047,0,0.013,-0.019,0.008
CNOT4 isoform 6 (UniProt O95628),-0.025,-0.016,0.005,0.017,0.009,-0.035,0.043,-0.032,-0.013,0.041
CLCN3 (UniProt P51790),-0.047,0.043,-0.067,0.06,0.016,-0.02,0.084,-0.043,-0.117,0.083
CNST (UniProt Q6PJW8),0.044,-0.013,0.05,0.01,-0.004,0.007,-0.054,-0.022,0.036,0.023
DEF6 (UniProt Q9H4E7),0.02,0.07,-0.072,0.067,-0.104,0.016,-0.131,0.05,0,0.019
DIAPH1 (UniProt O60610),-0.004,-0.006,0.002,0.007,-0.002,-0.001,-0.006,-0.01,-0.001,-0.007
CHURC1 isoform 2 (UniProt Q8WUH1),0.05,-0.13,-0.021,-0.003,0.015,0.079,0.002,-0.017,0.058,-0.002
CIAO2A (UniProt Q9H5X1),-0.052,0.029,0.03,-0.056,-0.071,-0.025,-0.007,0.04,0.009,0.032
CKAP5 (UniProt Q14008),0.018,0.003,0.005,-0.01,-0.009,0.002,-0.055,-0.015,0.004,0.001
COTL1 (UniProt Q14019),-0.012,0.04,0.013,-0.006,-0.02,0,0.004,0.022,0.008,-0.03
CLIP1 isoform 1 (UniProt P30622),-0.025,-0.026,0.019,-0.005,-0.018,0.005,0.002,0,-0.012,0.007
CYP24A1 (UniProt Q07973),0.015,0.058,0.148,-0.09,-0.083,-0.008,-0.135,-0.05,-0.011,0.07
DHRS11 (UniProt Q6UWP2),0.054,-0.017,-0.004,0.017,-0.006,-0.015,-0.008,-0.041,0.042,-0.02
